From the supplement of paper PMC10849652
Of roughly 8,800 targets only a part is listed; those with a hit were picked by preference. About 0.5% of all pairs of compound and target were hits. A number with no mark means an inactive call.

What was measured:
Assay in all cases: log2 fold change, soluble protein after heating vs DMSO (PISA); higher = thermal stabilisation; K562 lysate, 10 uM; active = over 0.2 and 3.5 SD of the protein, either way, in both replicates (recomputed)
alvocidib = compound: CN1CC[C@H](c2c(O)cc(O)c3c(=O)cc(-c4ccccc4Cl)oc23)[C@H](O)C1 [alvocidib]
Method in brief: (§1)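 The values are log-two fold changes in thermal stability compared with solvent controls and come from duplicates. They were obtained by TMTpro 16plex LC-MS/MS, with channel sums equalised, on the supernatant after 21,000xg for 90 min. That supernatant came from crude K562 extract at 1 mg/mL protein treated with 10 μM compound for 30 min, heated for 3 min across 48°C-58°C, pooled and brought to 0.5% NP-40 at 4°C.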

[1] = compound: CNc1nc(-c2ccc3c(N)n[nH]c3c2)cc(N2C[C@@H](C(=O)NC3CCCCC3)CC[C@H]2C)n1
Method in brief: as §1

encorafenib = compound: COC(=O)N[C@@H](C)CNc1nccc(-c2cn(C(C)C)nc2-c2cc(Cl)cc(NS(C)(=O)=O)c2F)n1 [encorafenib]
Method in brief: as §1

[2] = compound: COC(=O)[C@H](CCSC)NC(=O)C1=C(C=C(C=C1)NC[C@H](CS)N)C2=CC=CC=C2
Method in brief: as §1

[3] = compound: COc1cc2nc(-c3cc(F)ccc3O)nc(N[C@@H]3CNC[C@H]3C(C)(C)O)c2cc1OC
Method in brief: as §1

lapatinib = compound: CS(=O)(=O)CCNCc1ccc(-c2ccc3ncnc(Nc4ccc(OCc5cccc(F)c5)c(Cl)c4)c3c2)o1 [lapatinib]
Method in brief: as §1

pictilisib = compound: CS(=O)(=O)N1CCN(Cc2cc3nc(-c4cccc5[nH]ncc45)nc(N4CCOCC4)c3s2)CC1 [pictilisib]
Method in brief: as §1

[4] = compound: C[C@H](C1=CC=C(C=C1)C(=O)NC2=C3C=CNC3=NC=C2)N
Method in brief: as §1

duvelisib = compound: C[C@H](Nc1ncnc2nc[nH]c12)c1cc2cccc(Cl)c2c(=O)n1-c1ccccc1 [duvelisib]
Method in brief: as §1

gandotinib = compound: Cc1cc(Nc2cc(CN3CCOCC3)c3nc(C)c(Cc4ccc(Cl)cc4F)n3n2)n[nH]1 [gandotinib]
Method in brief: as §1

tozasertib = compound: Cc1cc(Nc2cc(N3CCN(C)CC3)nc(Sc3ccc(NC(=O)C4CC4)cc3)n2)n[nH]1 [tozasertib]
Method in brief: as §1

bafetinib = compound: Cc1ccc(NC(=O)c2ccc(CN3CC[C@H](N(C)C)C3)c(C(F)(F)F)c2)cc1Nc1nccc(-c2cncnc2)n1 [bafetinib]
Method in brief: as §1

[5] = compound: Cc1cccc(CC(=O)N2CCc3c2ccc(-c2cn(C)c4ncnc(N)c24)c3F)n1
Method in brief: as §1

Tubastatin A = compound: CN1CCc2c(c3ccccc3n2Cc2ccc(C(=O)NO)cc2)C1 [Tubastatin A]
Method in brief: as §1

[6] = compound: CNC(=O)C1=CC=CC=C1NC2=NC(=NC=C2Cl)NC3=C(C=C(C=C3)N4CCOCC4)OC
Method in brief: as §1

defactinib = compound: CNC(=O)c1ccc(Nc2ncc(C(F)(F)F)c(NCc3nccnc3N(C)S(C)(=O)=O)n2)cc1 [defactinib]
Method in brief: as §1

alisertib = compound: COc1cc(Nc2ncc3c(n2)-c2ccc(Cl)cc2C(c2c(F)cccc2OC)=NC3)ccc1C(=O)O [alisertib]
Method in brief: as §1

gefitinib = compound: COc1cc2ncnc(Nc3ccc(F)c(Cl)c3)c2cc1OCCCN1CCOCC1 [gefitinib]
Method in brief: as §1

crizotinib = compound: C[C@@H](Oc1cc(-c2cnn(C3CCNCC3)c2)cnc1N)c1c(Cl)ccc(F)c1Cl [crizotinib]
Method in brief: as §1

doramapimod = compound: Cc1ccc(-n2nc(C(C)(C)C)cc2NC(=O)Nc2ccc(OCCN3CCOCC3)c3ccccc23)cc1 [doramapimod]
Method in brief: as §1

UniProt Q96PY5, sequence (Q96PY5 whole entry, looked up): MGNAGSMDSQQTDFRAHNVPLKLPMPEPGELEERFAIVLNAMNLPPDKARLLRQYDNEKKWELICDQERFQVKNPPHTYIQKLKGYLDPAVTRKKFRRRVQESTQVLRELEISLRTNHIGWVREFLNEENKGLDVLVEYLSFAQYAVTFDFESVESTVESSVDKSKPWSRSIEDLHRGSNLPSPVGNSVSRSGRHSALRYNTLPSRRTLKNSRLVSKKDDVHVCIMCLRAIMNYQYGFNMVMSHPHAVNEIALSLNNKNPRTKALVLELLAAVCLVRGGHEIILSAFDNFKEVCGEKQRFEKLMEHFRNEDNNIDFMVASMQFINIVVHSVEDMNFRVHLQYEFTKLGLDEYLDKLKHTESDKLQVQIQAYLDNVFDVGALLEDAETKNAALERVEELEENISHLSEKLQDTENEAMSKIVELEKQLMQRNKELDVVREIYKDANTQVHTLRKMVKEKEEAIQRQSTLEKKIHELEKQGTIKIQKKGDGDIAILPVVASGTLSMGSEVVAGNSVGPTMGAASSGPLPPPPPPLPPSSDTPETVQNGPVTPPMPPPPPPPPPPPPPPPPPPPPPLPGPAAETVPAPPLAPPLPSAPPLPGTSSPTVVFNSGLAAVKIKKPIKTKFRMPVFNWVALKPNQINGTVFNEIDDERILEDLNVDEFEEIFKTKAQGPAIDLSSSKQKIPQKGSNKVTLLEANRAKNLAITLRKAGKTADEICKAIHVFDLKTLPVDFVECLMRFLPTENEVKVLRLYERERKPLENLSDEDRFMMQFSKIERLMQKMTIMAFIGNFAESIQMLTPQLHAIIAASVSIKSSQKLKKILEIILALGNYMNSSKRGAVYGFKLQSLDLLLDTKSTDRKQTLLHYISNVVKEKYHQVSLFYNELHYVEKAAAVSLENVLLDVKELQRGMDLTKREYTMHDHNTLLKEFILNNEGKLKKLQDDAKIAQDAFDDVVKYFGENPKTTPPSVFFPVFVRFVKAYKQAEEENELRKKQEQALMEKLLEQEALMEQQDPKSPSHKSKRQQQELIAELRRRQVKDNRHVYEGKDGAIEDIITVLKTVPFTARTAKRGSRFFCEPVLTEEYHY
UniProt Q9UKR5, sequence (Q9UKR5 whole entry, looked up): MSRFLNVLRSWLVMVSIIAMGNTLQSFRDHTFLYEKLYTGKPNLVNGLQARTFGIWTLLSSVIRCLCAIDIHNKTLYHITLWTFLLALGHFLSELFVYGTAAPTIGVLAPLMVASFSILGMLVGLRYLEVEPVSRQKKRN
UniProt P28676, sequence (P28676 whole entry, looked up): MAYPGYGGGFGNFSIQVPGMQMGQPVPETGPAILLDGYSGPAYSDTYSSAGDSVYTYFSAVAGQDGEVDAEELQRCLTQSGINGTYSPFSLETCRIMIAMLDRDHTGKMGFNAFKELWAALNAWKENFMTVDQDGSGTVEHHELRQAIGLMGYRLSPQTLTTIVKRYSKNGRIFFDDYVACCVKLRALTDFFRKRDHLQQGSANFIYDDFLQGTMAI
UniProt Q14C86, sequence (Q14C86 whole entry, looked up): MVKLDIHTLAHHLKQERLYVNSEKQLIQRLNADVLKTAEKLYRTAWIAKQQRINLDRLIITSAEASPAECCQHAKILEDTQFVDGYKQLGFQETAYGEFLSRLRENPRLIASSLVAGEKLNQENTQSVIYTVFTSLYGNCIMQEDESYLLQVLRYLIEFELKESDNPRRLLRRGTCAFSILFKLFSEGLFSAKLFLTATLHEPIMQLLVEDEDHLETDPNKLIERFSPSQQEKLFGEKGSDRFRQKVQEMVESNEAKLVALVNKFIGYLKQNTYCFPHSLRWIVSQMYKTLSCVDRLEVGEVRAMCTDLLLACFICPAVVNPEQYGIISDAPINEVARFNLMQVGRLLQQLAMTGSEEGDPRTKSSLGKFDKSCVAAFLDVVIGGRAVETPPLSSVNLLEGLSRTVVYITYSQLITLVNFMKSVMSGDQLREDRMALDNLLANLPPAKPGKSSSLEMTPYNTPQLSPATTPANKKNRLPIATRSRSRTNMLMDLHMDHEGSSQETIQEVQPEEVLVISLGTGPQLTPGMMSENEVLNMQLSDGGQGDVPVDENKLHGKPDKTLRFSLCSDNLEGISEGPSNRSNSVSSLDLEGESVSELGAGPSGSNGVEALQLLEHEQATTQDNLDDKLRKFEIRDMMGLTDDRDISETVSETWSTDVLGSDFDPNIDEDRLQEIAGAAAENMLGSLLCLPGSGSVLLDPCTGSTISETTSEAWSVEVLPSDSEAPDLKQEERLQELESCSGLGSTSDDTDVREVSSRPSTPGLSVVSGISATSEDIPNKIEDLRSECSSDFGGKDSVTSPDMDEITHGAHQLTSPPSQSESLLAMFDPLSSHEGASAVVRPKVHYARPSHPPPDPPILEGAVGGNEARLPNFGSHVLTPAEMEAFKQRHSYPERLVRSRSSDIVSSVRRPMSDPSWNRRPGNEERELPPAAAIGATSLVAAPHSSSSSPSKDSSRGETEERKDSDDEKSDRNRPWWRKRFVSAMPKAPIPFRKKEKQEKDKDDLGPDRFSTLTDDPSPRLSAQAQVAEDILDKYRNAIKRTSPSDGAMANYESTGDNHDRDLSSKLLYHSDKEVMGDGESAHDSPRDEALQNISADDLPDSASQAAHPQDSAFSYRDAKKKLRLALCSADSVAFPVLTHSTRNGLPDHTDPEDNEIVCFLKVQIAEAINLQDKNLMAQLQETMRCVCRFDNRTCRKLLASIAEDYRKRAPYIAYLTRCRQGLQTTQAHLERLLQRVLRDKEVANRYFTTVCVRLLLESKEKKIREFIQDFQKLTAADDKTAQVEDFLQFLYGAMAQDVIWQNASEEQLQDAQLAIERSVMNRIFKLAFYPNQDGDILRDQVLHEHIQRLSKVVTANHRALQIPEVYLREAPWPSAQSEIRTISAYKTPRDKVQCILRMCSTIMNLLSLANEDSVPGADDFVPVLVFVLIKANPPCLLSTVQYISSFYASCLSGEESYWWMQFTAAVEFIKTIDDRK
UniProt P0C2W1, sequence (P0C2W1 whole entry, looked up): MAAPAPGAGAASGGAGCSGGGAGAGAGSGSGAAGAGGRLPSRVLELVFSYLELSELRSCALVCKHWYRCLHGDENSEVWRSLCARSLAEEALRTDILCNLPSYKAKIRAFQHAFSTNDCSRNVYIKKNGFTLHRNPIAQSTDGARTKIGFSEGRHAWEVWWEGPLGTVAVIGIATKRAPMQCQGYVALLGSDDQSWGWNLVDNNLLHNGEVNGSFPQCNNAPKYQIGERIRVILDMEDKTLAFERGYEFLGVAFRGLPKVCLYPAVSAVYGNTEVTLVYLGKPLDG

| Target | log2 fold change (alvocidib) | log2 fold change [1] | log2 fold change (encorafenib) | log2 fold change [2] | log2 fold change [3] | log2 fold change (lapatinib) | log2 fold change (pictilisib) | log2 fold change [4] | log2 fold change (duvelisib) | log2 fold change (gandotinib) | log2 fold change (tozasertib) | log2 fold change (bafetinib) | log2 fold change [5] | log2 fold change (Tubastatin A) | log2 fold change [6] | log2 fold change (defactinib) | log2 fold change (alisertib) | log2 fold change (gefitinib) | log2 fold change (crizotinib) | log2 fold change (doramapimod) |
| --- | --- | --- | --- | --- | --- | --- | --- | --- | --- | --- | --- | --- | --- | --- | --- | --- | --- | --- | --- | --- |
| ERG28 (UniProt Q9UKR5) | 0.304 | -0.037 | 0.055 | -0.062 | -0.024 | 0.008 | 0.049 | 0.593 (active) | 0.014 | -0.349 | -0.11 | 0.041 | -0.392 | – | – | – | – | – | – | – |
| FBXO45 (UniProt P0C2W1) | -0.047 | – | -0.062 | -0.035 | 0.02 | -0.067 | -0.034 | -0.081 | – | -0.031 | 0.115 | -0.272 | 0.091 | -0.162 | -0.035 | -0.009 | 0.003 | -0.002 | -0.123 | 0.017 |
| GCA (UniProt P28676) | -0.016 | – | – | – | -0.253 | 0.016 | – | -0.091 | – | -0.073 | – | – | 0.057 | – | -0.035 | – | -0.038 | -0.197 | – | – |
| GAPVD1 (UniProt Q14C86) | – | – | – | – | 0.071 | 0.03 | -0.138 | – | – | – | – | 0.014 | – | – | – | – | – | – | – | – |
| FMNL2 isoform 3 (UniProt Q96PY5) | – | 0.044 | – | – | 0.119 | -0.077 | – | – | -0.085 | – | – | – | – | 0.108 | 0.011 | – | 0.073 | 0.241 | -0.17 | 0.091 |
